Screening results from PubChem BioAssay.
Shown are actives, neighbours in structure and some others; about 14% of the full set was active somewhere.
USP10 block = human USP10 deubiquitinase inhibition; Q14694; purified USP10, Ub-rhodamine fluorescence, 60 min; inhibition, % at 20 µM; 47,000 compounds, 1.1% hits; AID 1645856
USP17 block = inhibitors of human USP17 deubiquitinase; AID 1645855; A8MUK1; inhibition, % at 50 µM; 47,000 compounds, 6.5% hits; purified USP17, Ub-rhodamine cleavage fluorescence, 3 h
USP8 inh = blocks human USP8 ubiquitin-rhodamine cleavage. P40818. purified USP8, Ub-rhodamine cleavage fluorescence, 30 min. inhibition, % at 20 µM. 47,000 compounds, 4.2% hits. AID 1645853
USP28 inh = blocks human USP28 ubiquitin-rhodamine cleavage; inhibition, % at 25 µM; 47,000 compounds, 3% hits; Q96RU2; purified USP28, Ub-rhodamine cleavage fluorescence, 30 min; AID 1645857
USP30 block = inhibitors of human USP30 deubiquitinase. 47,000 compounds, 5.3% hits. Q70CQ3. AID 1645860. inhibition, % at 25 µM. purified USP30, Ub-rhodamine cleavage fluorescence
Target sequence (Q70CQ3 whole entry, looked up): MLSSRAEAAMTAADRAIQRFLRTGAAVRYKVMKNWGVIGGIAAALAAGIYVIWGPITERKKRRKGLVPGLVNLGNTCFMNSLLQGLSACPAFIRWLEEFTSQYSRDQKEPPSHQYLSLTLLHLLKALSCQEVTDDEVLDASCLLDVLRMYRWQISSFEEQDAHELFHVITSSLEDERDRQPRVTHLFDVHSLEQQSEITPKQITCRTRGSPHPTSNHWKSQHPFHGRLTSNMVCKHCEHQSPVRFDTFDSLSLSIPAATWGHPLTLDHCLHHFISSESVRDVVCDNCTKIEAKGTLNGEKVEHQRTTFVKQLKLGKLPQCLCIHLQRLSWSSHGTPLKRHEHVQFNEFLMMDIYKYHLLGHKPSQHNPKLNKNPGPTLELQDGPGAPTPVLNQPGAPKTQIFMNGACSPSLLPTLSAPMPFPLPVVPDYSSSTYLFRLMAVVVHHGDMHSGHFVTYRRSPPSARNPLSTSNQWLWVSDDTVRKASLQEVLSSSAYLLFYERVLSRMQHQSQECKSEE
An asterisk follows results filed as active; · = no result given. Cut-off read from the data, not from the text of the source: active = inhibition above about 30%; inactive = the rest.

SMILES	USP10 block	USP17 block	USP8 inh	USP28 inh	USP30 block
Cc1ccc(C(=O)Nc2c(C(=O)N3CCN(c4cccc(C)c4)CC3)[nH]c3ccccc23)cc1	0	-80	-11	-46	-352
Cc1cccc(NC(=O)Cn2cnc(S(=O)(=O)N3CCc4ccccc43)c2)c1	3	-25	-1	-5	-36
COc1ccc(CCNC(=O)CCn2c(=O)c3ccccc3n(Cc3ccc(C)cc3)c2=O)cc1OC	5	43*	21	14	64*
CN1CCCc2cc(C(CNC(=O)COc3ccccc3F)N3CCCCC3)ccc21 (configuration not stated)	-6	-22	-2	-22	-68
C[C@H](NC(=O)C1CCC(Cn2cnc3ccccc3c2=O)CC1)C(=O)O (some centres not stated)	2	6	7	2	14
CC(=O)[C@H]1c2c(c(O)c3c(O)cccc3c2-c2c3c(c(O)c4c(O)cccc24)C(=O)C[C@](C)(O)[C@H]3C(C)=O)C(=O)C[C@]1(C)O	27	78*	64*	30	-20
O=C(c1cccnc1)N1CCN(CC2CC=CCC2)CC1 (configuration not stated)	0	1	-6	-2	0
O=C(Cn1cnc(S(=O)(=O)N2CCCC2)c1)Nc1ccc(F)cc1	1	-7	5	·	·
O=C(NCc1nnc(SCC(=O)N2CCc3ccccc32)o1)c1cccs1	4	2	-2	0	-1
CC(=O)Nc1cccc(NC(=O)c2sc3nc(-c4ccccc4)cn3c2C)c1	-1	47*	0	·	·
CSc1ncccc1C(=O)OCc1ccccc1	6	1	1	49*	-3
CC(=O)Nc1ccc(NC(=O)C(C)Nc2ccc(Oc3ccccc3)cc2)cc1 (configuration not stated)	0	4	61*	0	-81
O=C(Nc1nc2c(s1)CCCC2)c1cccc(Br)c1	4	0	4	19	-2
NCC(=O)N1CCCC2(Cc3ccccc3CN2S(=O)(=O)c2ccccc2)C1 (configuration not stated)	-1	-9	-215	12	44*
O=C(CSc1nc2cc(C(F)(F)F)ccc2s1)NCC(=O)c1ccccc1	45*	91*	32*	5	0
CCCCC[C@@H](O)[C@H]1C(=O)O[C@H](C)[C@@H](O)/C=C/C=C/C=C\C=C/C=C(\C)[C@@H](O)CC(O)C[C@H](O)C[C@H](O)C[C@H](O)C[C@H](O)C[C@@H]1O (some centres not stated)	-5	-12	-203	-25	-105
COc1ccc(CC(=O)N2CCN(c3ccc(-n4cccn4)nn3)CC2)cc1	23	11	22	26	34*
COc1ccc(Nc2ncc(C(=O)Nc3ccc(Oc4ccccc4)cc3)c3ccccc23)cc1	8	19	20	14	68*
O=C(CCCc1nnc2c(=O)n(-c3cccc(F)c3)ccn12)NCc1ccc(Cl)cc1	17	35*	19	-10	-38
Cc1ccc(C)c(NC(=O)CCc2nc(CSc3nc4ccccc4o3)no2)c1	2	15	-4	20	52*
NC(=O)C1CCN(C(=O)c2nnn(-c3ccc(OC(F)(F)F)cc3)n2)CC1	0	-2	-3	0	12
COc1cccc2cc(C(=O)C3=C(O)C(=O)N(CCCN(C)C)C3c3ccco3)oc12 (configuration not stated)	-5	22	44*	9	0
Cc1nc(SCC(=O)Nc2ccc(Cl)cc2)c2sc3nc4c(cc3c2n1)COC(C)(C)C4	0	-2	1	0	-27
Cc1nc(-c2ncc[nH]2)cc(C2CCN(C(=O)c3cccnc3)CC2)n1	1	4	9	6	8
Cc1cc(N2CCN(C)CC2)nc2ccc(NC(=O)CCC(=O)NCc3ccc4c(c3)OCO4)cc12	0	0	-3	4	-5
COc1ccc(C(=O)NCc2nnc(SCC(=O)Nc3ccc(C)c(Cl)c3)o2)cc1	4	5	2	8	18
N#Cc1cccnc1N1CCC(C2CCCCCN2C(=O)Nc2ccccc2)CC1 (configuration not stated)	1	-2	0	1	0
COc1ccc(CN(C(=O)c2ccc(-c3ccccc3)[nH]2)C(C(=O)NC2CCCC2)c2ccncc2)cc1 (configuration not stated)	-6	-9	-16	-13	-51
